Measured values as given in PubChem BioAssay (Tox21).
Records with an inconclusive call do not appear. Activity calls are given as the source filed them. Unless noted, calls come from the whole dose curve; as a rule, active = well fitted curve in the direction sought with a large enough effect in the repeat runs; inconclusive = weak or mixed curves; inactive = no such curve, though single readings can be large; an effect the other way counts as inactive or inconclusive.

What was measured:
[1] = qHTS assay to identify small molecule antagonists of the progesterone receptor (PR) signaling pathway - cell viability counter screen (AID 1346798); note: nearly all actives have a fitted effect of over 50% in size; note: potency is the fitted concentration of half-maximal effect; for activity change, negative = cytotoxicity: series mostly up to about 92 µM
Summary of the method: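 PR-UAS-bla HEK293T cells, 3,000/well in 2% charcoal-stripped FBS medium, dosed with compounds plus R5020 agonist and incubated 16 h at 37C. Viability then measured in the same wells by CellTiter-Glo luminescence after 30 min at RT.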

[2] = qHTS assay to identify small molecule agonists of the progesterone receptor (PR) signaling pathway - cell viability counter screen (AID 1346799; calls by dose curve; note: nearly all actives have a fitted effect of over 45% in size; note: potency is the fitted concentration of half-maximal effect)
Summary of the method: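 Counter screen in the PR-UAS-bla HEK293T wells (2% charcoal-stripped FBS, 16 h compound exposure at 37 C) after the bla read. CellTiter-Glo added, 30 min at room temperature, luminescence read as cell viability.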

[3] = qHTS assay to identify small molecule antagonists of the TGF-beta/Smad signaling pathway - cell viability counter screen (AID 1346824); note: nearly all actives have a fitted effect of over 50% in size
Summary of the method: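 SBE-bla HEK 293T cells were plated overnight at 37 C, then given compounds in DMSO plus TGF-beta1 (added as 0.25 ng/mL solution) for 5 hr. After the bla read, CellTiter-Glo was added to the same wells and luminescence read after 30 min at room temperature.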

[4] = qHTS assay to identify small molecule agonists of the TGF-beta/Smad signaling pathway - cell viability counter screen (AID 1346829); note: top concentration of the series differs between compounds; nearly all actives have a fitted effect of over 45% in size
Summary of the method: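 In parallel with the Smad reporter read, viability of HEK 293T cells stably carrying SBE-bla is quantified by ATP luminescence following 5 hr compound treatment.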

[5] = qHTS assay to identify small molecule agonists of the TGF-beta/Smad signaling pathway (AID 1346859; active = well fitted activation curve with a large enough effect in the signal ratio in the repeat runs, not every such curve was filed as active; the % refers to the signal ratio; note: series mostly up to about 77 µM)
Summary of the method: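 SBE-bla HEK293T cells plated overnight, then compound exposure for 5 h at 37 C. Beta-lactamase reporter read with LiveBLAzer B/G FRET substrate after 2 h at room temperature, fluorescence at 405 nm excitation, 460/530 nm emission.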

[6] = target: Thyrotropin-releasing hormone receptor (Homo sapiens) (UniProt P34981); experiment: qHTS assay to identify small molecule antagonists of the thyrotropin-releasing hormone receptor (TRHR) signaling pathway (AID 1346877; active = well fitted inhibition curve with a large enough effect in the repeat runs, not every such curve was filed as active; note: series mostly up to about 51 µM)
Sequence of Thyrotropin-releasing hormone receptor (Homo sapiens) (P34981 whole entry, looked up): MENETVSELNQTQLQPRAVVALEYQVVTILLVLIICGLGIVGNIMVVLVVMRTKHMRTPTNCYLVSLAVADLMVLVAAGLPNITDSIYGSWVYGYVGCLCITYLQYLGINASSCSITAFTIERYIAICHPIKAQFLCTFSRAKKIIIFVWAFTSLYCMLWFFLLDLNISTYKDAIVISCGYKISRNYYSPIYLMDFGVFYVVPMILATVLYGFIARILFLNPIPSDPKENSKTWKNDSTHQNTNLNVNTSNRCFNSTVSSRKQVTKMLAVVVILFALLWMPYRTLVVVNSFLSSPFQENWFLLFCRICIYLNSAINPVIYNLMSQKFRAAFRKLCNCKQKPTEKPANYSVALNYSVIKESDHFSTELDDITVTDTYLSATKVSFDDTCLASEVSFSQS
Summary of the method: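 Calcium signal in dye-loaded TRHR/HEK293 cells; compounds added 5 min before TRH (1 nM final); fluorescence monitored 3 min at 1 s steps.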

[7] = target: Thyrotropin-releasing hormone receptor (Homo sapiens) (UniProt P34981); experiment: qHTS assay to identify small molecule agonists of the thyrotropin-releasing hormone receptor (TRHR) signaling pathway (AID 1346891; calls by dose curve; note: series mostly up to about 58 µM)
Summary of the method: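 HEK293 cells expressing TRHR plated 18 h at 37 C/5% CO2, calcium dye-loaded 2 h at 37 C, then compound added (agonist mode); kinetic calcium fluorescence read 3 min at 1 s intervals; 15 concentrations in triplicate.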

[8] = Human pregnane X receptor (PXR) small molecule agonists, qHTS cell viability counter screen (AID 1346977); note: nearly all actives have a fitted effect of over 50% in size
Summary of the method: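 PXR-Luc HepG2 cells (2,000/well, 5% charcoal-stripped FBS) preincubated 5 hr, then exposed to compounds 24 hr at 37 C. Viability read in the same wells by CellTiter-Fluor fluorescence, reagent added at 23 hr, 1 hr incubation.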

[9] = Caspase-3/7 induction in HepG2 cells by small molecules, qHTS assay (AID 1346978); note: nearly all actives have a fitted effect of over 15% in size
Summary of the method: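 Wild-type HepG2 cells (2,000/well) were settled 5 h at 37 C, 5% CO2, then exposed to compounds in DMSO for 17 h. Caspase-3/7 activity was read by luminescence 30 min after adding Caspase-Glo 3/7 reagent at room temperature.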

[10] = target: Progesterone receptor (Homo sapiens) (UniProt P06401); experiment: qHTS assay to identify small molecule antagonists of the progesterone receptor (PR) signaling pathway (AID 1346795; active = well fitted inhibition curve with a large enough effect in the signal ratio in the repeat runs, not every such curve was filed as active; the % refers to the signal ratio; note: potency is the fitted concentration of half-maximal effect)
Sequence of Progesterone receptor (Homo sapiens) (P06401 whole entry, looked up): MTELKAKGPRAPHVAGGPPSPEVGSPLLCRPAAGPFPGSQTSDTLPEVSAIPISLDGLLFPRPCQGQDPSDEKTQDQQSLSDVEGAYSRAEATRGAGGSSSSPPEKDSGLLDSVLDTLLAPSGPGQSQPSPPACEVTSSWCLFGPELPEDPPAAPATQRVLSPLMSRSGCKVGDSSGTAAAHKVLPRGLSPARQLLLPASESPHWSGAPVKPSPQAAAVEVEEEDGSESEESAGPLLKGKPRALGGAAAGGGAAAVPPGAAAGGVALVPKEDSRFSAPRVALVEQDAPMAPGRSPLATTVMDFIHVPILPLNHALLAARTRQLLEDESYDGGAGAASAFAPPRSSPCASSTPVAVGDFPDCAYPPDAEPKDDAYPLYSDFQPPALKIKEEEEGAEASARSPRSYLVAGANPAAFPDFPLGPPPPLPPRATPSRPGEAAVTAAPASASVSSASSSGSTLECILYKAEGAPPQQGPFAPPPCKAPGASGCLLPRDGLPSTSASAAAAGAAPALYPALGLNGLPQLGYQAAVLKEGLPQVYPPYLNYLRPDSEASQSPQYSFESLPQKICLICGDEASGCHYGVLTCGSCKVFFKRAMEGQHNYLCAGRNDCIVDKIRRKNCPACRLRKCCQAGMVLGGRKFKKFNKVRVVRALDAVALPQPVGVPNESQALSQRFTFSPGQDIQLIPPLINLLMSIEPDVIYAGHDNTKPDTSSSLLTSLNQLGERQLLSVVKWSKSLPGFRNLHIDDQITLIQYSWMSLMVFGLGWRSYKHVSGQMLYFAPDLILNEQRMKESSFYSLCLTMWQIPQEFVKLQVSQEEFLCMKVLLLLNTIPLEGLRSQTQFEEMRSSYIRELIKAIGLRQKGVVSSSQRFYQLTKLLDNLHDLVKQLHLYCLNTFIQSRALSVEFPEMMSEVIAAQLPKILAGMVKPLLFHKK
Summary of the method: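 PR-UAS-bla HEK293T cells with beta-lactamase reporter under UAS control, in 2% charcoal-stripped FBS, treated with compounds plus 1 nM promegestone (R5020, final) for 16 hr at 37C. Read-out: FRET beta-lactamase substrate fluorescence after 2 hr at room temperature.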
% is set by controls: 0 for no effect and ±100 for the full control effect.

O=Cc1cccc(Br)c1
inactive: Potency [1] | Potency [2] | outcome [3] | outcome [4] | outcome [5] | outcome [6] | Potency [7] | Potency [8] | outcome [9]

CC(COc1ccccc1)NN (configuration not stated)
inactive: Potency [1] | Potency [2] | outcome [3] | outcome [4] | outcome [5] | Potency [8]

CC12CCC(C(=O)C1=O)C2(C)C (configuration not stated)
inactive: Potency [1] | Potency [2] | outcome [3] | outcome [4] | outcome [5] | outcome [6] | Potency [7] | Potency [8] | outcome [9]

C[N+](C)(C)CCCCCCCCCC[N+](C)(C)C
inactive: Potency [1] | Potency [2] | outcome [3] | outcome [4] | outcome [5] | Potency [8]

CCCCCCCCCCOc1cc2c(=O)c(C(=O)OCC)c[nH]c2cc1OCC
inactive: activity change, negative = cytotoxicity [1] 1.18% [at 8.39 µM] | activity change, negative = cytotoxicity [2] -5.75% [at 8.39 µM] | viability change, negative = cytotoxic [3] 0.981% [at 6.97 µM] | activation [5] 0.379% [at 6.97 µM] | activity, negative = inhibition [6] 0.403% [at 4.65 µM] | activation [7] 0.481% [at 5.23 µM] | activity change, negative = cytotoxicity [8] -1.67% [at 8.39 µM] | caspase activation [9] 0.159% [at 8.39 µM]

Cc1onc(-c2c(Cl)cccc2Cl)c1C(=O)Cl
inactive: Potency [1] | Potency [2] | outcome [3] | outcome [4] | outcome [5] | outcome [6] | Potency [7] | Potency [8] | outcome [9]

Cc1nc(C2CCCCC2)c(-c2ccc(S(N)(=O)=O)c(F)c2)o1
active: Potency [10] 26.6 µM
inactive: outcome [3] | outcome [4] | outcome [5] | outcome [6] | Potency [7] | Potency [8] | outcome [9]

CC1=CCC(O)(C(C)C)CC1 (configuration not stated)
inactive: Potency [1] | Potency [2] | outcome [3] | outcome [4] | outcome [5] | outcome [6] | Potency [7] | Potency [8] | outcome [9]

COc1cc(C)nc(-n2nc(C)cc2OC)n1
active: Potency [1] 11.9 µM | Potency [2] 8.41 µM
inactive: outcome [3] | outcome [4] | outcome [5] | Potency [8] | outcome [9]

C[N+](C)(CCOc1ccccc1)Cc1cccs1
inactive: Potency [1] | Potency [2] | outcome [3] | outcome [4] | outcome [6] | Potency [7] | Potency [8] | outcome [9]

O=C(c1ccccc1O)c1ccccc1O
inactive: Potency [1] | Potency [2] | outcome [3] | outcome [4] | outcome [5] | outcome [9]

CC(C)(C)C(=O)c1ccccc1
inactive: Potency [1] | Potency [2] | outcome [3] | outcome [4] | outcome [5] | Potency [8] | outcome [9]

C=C(C)C(=O)OCCOCCOCCOCCOC(=O)C(=C)C
inactive: Potency [1] | Potency [2] | outcome [3] | outcome [4] | outcome [5] | outcome [6] | Potency [7] | Potency [8] | outcome [9]

CC1=NN(c2cccc(S(=O)(=O)O)c2)C(=O)C1
inactive: Potency [10] | outcome [3] | outcome [4] | outcome [5] | outcome [6] | Potency [7] | Potency [8] | outcome [9]

CCOC(=O)CCC(=O)OCC
inactive: Potency [1] | Potency [2] | outcome [3] | outcome [4] | outcome [5] | outcome [6] | Potency [7] | outcome [9]

CC(=O)c1ccccc1[N+](=O)[O-]
inactive: Potency [1] | Potency [2] | outcome [3] | outcome [4] | outcome [5] | outcome [6] | Potency [7] | Potency [8] | outcome [9]

CNC(=O)Nc1ccc(Cl)c(Cl)c1
inactive: Potency [1] | Potency [2] | outcome [3] | outcome [5] | outcome [6] | Potency [7] | Potency [8]

CCOc1ccc2nc(S(N)(=O)=O)sc2c1
inactive: Potency [1] | Potency [2] | outcome [3] | outcome [4] | outcome [5] | outcome [6] | Potency [7] | Potency [8] | outcome [9]

Cc1ccc(C(=O)c2ccccc2)cc1
inactive: Potency [1] | Potency [2] | outcome [3] | outcome [4] | outcome [5] | outcome [6] | Potency [7] | Potency [8] | outcome [9]

O=C1CCCCCCCCCCCCCCO1
inactive: Potency [1] | Potency [2] | outcome [3] | outcome [4] | outcome [5] | outcome [6] | Potency [7] | Potency [8] | outcome [9]

Cc1ccc(C(=O)c2ccc(CC(=O)O)n2C)cc1
inactive: Potency [1] | Potency [2] | outcome [3] | outcome [4] | outcome [6] | Potency [7] | Potency [8] | outcome [9]

CC(=O)O[C@@]12CO[C@@H]1C[C@H](O)[C@@]1(C)C(=O)[C@H](O)C3=C(C)[C@@H](OC(=O)[C@H](O)[C@@H](NC(=O)OC(C)(C)C)c4ccccc4)C[C@@](O)([C@@H](OC(=O)c4ccccc4)[C@H]21)C3(C)C
inactive: Potency [10] | outcome [3] | outcome [4] | outcome [5] | Potency [8]

N[C@@H](CCC(=O)O)C(=O)O
inactive: Potency [1] | Potency [2] | outcome [3] | outcome [4] | outcome [5] | outcome [6] | Potency [7] | Potency [8] | outcome [9]
